{
  "source": "paper PMC5540273",
  "about": "(PLoS ONE, 2017);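 also: kd values determined as follow-up on hits from a single-replicate KINOMEscan panel screen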",
  "key": {"GRK3": {"system": "T1, GRK3", "T1 construct": "gene ADRBK2"}, "HASPIN": {"system": "T2, HASPIN", "T2 construct": "gene GSG2"}},
  "data": [
    {"molecule": "COc1cccc(-c2cc(-c3c[nH]nc3-c3ccccn3)ccn2)c1", "note": "[GW680338]", "values": [
      {"measurement": "Kd", "setting": "FLT4", "result": "> 10", "unit": "µM"}
    ]},
    {"molecule": "CC(=O)Nc1nc2cnc(Nc3cc(NC(=O)c4cccc(CCC#N)c4)ccc3C)nc2s1", "values": [
      {"measurement": "Kd", "setting": "FRK", "result": "> 10", "unit": "µM"}
    ]},
    {"molecule": "O=C(O)COc1ncnc2cc(-c3ccc4[nH]ncc4c3)sc12", "values": [
      {"measurement": "Kd", "setting": "FRK", "result": "> 10", "unit": "µM"},
      {"measurement": "Kd", "setting": "FYN", "result": "> 10", "unit": "µM"}
    ]},
    {"molecule": "CC(C)(C)c1ccc(C(=O)Nc2cn3cc(Cl)ccc3n2)cc1", "values": [
      {"measurement": "Kd", "setting": "FYN", "result": "> 10", "unit": "µM"}
    ]},
    {"molecule": "CCCc1ccc(S(=O)(=O)NC2CCN(c3ccnc(Nc4ccc(F)cc4)n3)C2)cc1", "note": "(stereo not drawn) [GSK1379715]", "values": [
      {"measurement": "Kd", "setting": "GRK1", "result": "> 10", "unit": "µM"}
    ]},
    {"molecule": "Clc1cc(Cl)cc(Nc2ccnc(Nc3cc(Cl)cc(Cl)c3)n2)c1", "note": "[GSK175726]", "values": [
      {"measurement": "Kd", "setting": "GRK1", "result": "> 10", "unit": "µM"}
    ]},
    {"molecule": "O=C(Nc1ccc2c(c1)OCO2)NC1CCN(c2ccnc(Nc3ccc(F)cc3)n2)C1", "note": "(stereo not drawn) [GSK1379724]", "values": [
      {"measurement": "Kd", "setting": "GRK3", "result": "> 10", "unit": "µM"}
    ]},
    {"molecule": "Cc1ccc(NC(=O)Nc2cc(C(C)(C)C)nn2-c2ccccc2)cc1", "note": "[GSK1014915]", "values": [
      {"measurement": "Kd", "setting": "GRK3", "result": "> 10", "unit": "µM"}
    ]},
    {"molecule": "O=C1NC(=O)C(N2CCc3ccccc32)=C1c1ccccc1Cl", "note": "[SB-373598]", "values": [
      {"measurement": "Kd", "setting": "HASPIN", "result": "> 10", "unit": "µM"}
    ]},
    {"molecule": "Cc1csc(-c2nc(Nc3ccncc3)c3ccccc3n2)n1", "note": "[GW869640]", "values": [
      {"measurement": "Kd", "setting": "HASPIN", "result": 0.077, "unit": "µM"}
    ]},
    {"molecule": "Cc1nnc(-c2ccc3occ(-c4ccc(S(C)=O)cc4)c3c2)[nH]1", "note": "(stereo not drawn)", "values": [
      {"measurement": "Kd", "setting": "HIPK2", "result": 0.32, "unit": "µM"}
    ]}
  ]
}
